From PubChem BioAssay (Tox21)
Where “and” joins values, the source holds several entries; their conditions need not be identical. Equal values may be shown once. Records with an inconclusive call do not appear. Some structures have more than one record in an assay (separate samples or runs), and their calls can disagree. Calls of active or inactive are those of the source. Unless noted, calls follow the shape of the dose curve; as a rule, active = well fitted curve in the direction sought with a large enough effect in the repeat runs; inconclusive = weak or mixed curves; inactive = no such curve, though single readings can be large; an effect the other way counts as inactive or inconclusive.

Tests used:
[1] = target: Estrogen receptor beta (Homo sapiens) (UniProt Q92731); experiment: qHTS assay to identify small molecule agonists of the estrogen receptor beta (ER-beta) signaling pathway (AID 1259377; active = well fitted activation curve with a large enough effect in the signal ratio in the repeat runs, not every such curve was filed as active; the % refers to the signal ratio)
Estrogen receptor beta (Homo sapiens), sequence (Q92731 whole entry, looked up): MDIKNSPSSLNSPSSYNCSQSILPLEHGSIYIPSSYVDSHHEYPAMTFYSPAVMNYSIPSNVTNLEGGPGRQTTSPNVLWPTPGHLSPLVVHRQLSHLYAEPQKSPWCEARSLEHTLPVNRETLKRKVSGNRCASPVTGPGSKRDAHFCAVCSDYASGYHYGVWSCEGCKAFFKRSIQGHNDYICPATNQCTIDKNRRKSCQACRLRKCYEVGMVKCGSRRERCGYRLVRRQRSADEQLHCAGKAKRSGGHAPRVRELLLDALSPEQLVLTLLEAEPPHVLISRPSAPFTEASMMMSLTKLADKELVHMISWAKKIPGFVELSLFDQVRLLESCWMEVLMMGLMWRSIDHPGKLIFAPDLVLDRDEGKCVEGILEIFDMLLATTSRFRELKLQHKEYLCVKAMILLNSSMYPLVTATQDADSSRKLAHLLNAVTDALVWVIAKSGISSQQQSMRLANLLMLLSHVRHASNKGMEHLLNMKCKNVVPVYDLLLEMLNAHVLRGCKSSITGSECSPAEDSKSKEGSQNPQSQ
In short: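 ER-beta-UAS-bla HEK293T (GripTite) cells carrying a UAS-driven beta-lactamase reporter, in medium with 2% charcoal-stripped FBS, were exposed to compounds for 16 hr at 37C; LiveBLAzer B/G FRET substrate was then added and fluorescence read after 2 hours at room temperature.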

[2] = target: Estrogen receptor beta (Homo sapiens) (UniProt Q92731); experiment: qHTS assay to identify small molecule antagonists of the estrogen receptor beta (ER-beta) signaling pathway (AID 1259378; active = well fitted inhibition curve with a large enough effect in the signal ratio in the repeat runs, not every such curve was filed as active; the % refers to the signal ratio)
In short: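 ER-beta-UAS-bla HEK293T (GripTite) cells in 2% charcoal-stripped FBS medium were preincubated 6 hr at 37C, dosed with compound, then stimulated with 1 nM E2 (final) for 16 hr; beta-lactamase reporter read by B/G FRET fluorescence after 2 hr substrate loading.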

[3] = qHTS assay to identify small molecule agonists of the androgen receptor (AR) signaling pathway in the presence of an antagonist - cell viability counter screen (AID 1259379);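 also: MDA-kb2 human breast cancer cells carrying an MMTV luciferase reporter; series mostly up to about 92 µM; nearly all actives have a fitted effect of over 25% in size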
In short: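 Viability counter screen: CellTiter-Fluor fluorescence, measured in the same wells as the luciferase read-out. MDA-kb2 cells, 3,000/well, with nilutamide at 3.0uM final and compounds at 15 concentrations, 16 hr at 37C, 0% CO2.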

[4] = qHTS assay to identify small molecule agonists of the estrogen receptor beta (ER-beta) signaling pathway - cell viability counter screen (AID 1259380); also: nearly all actives have a fitted effect of over 30% in size; also: potency is read from the fitted curve at half-maximal effect
In short: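 Luminescence read-out (CellTiter-Glo, 30 min, room temp) taken in the same wells as the beta-lactamase reporter assay; ER-beta-UAS-bla HEK293T cells exposed to DMSO-dissolved compounds for 16 hr at 37C in 2% charcoal-stripped FBS medium.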

[5] = qHTS assay to identify small molecule antagonists of the estrogen receptor beta (ER-beta) signaling pathway - cell viability counter screen (AID 1259382); also: nearly all actives have a fitted effect of over 55% in size; also: potency is read from the fitted curve at half-maximal effect
In short: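 Luminescent ATP read-out (CellTiter-Glo, 30 min, RT) taken in the same wells as the bla reporter assay. HEK293T ER-beta-UAS-bla cells in 2% charcoal-stripped FBS were exposed to compounds with 1nM E2 for 16 hr at 37C.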

[6] = target: Estrogen receptor (Homo sapiens) (UniProt P03372); experiment: qHTS assay to identify small molecule agonists of the estrogen receptor alpha (ER-alpha) signaling pathway in the presence of an antagonist (AID 1259383; calls by dose curve; also: top concentration of the series differs between compounds; nearly all actives have a fitted effect of over 15% in size)
Estrogen receptor (Homo sapiens), sequence (P03372 whole entry, looked up): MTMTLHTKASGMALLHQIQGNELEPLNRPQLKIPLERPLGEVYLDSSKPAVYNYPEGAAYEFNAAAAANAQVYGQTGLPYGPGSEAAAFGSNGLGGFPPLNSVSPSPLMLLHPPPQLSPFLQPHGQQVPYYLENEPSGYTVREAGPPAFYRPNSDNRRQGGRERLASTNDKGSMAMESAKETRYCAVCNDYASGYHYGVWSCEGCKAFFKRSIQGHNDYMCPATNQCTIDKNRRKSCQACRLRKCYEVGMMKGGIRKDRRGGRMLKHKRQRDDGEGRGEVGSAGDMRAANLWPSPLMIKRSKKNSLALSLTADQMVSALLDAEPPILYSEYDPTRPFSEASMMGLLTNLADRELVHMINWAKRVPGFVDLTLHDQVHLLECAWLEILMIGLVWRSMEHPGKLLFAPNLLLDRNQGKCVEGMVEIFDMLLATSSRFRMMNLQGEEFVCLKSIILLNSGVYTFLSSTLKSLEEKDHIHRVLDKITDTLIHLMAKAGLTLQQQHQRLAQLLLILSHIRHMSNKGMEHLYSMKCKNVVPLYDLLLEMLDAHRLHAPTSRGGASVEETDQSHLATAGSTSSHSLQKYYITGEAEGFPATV
In short: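 Luciferase luminescence (ONE-Glo, 30min at room temperature) measured in VM7Luc4E2 cells after 22hr compound exposure at 15 concentrations, with 10.0nM ICI-182,780 final present; cells express endogenous ER-alpha and carry four EREs upstream of luciferase.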

[7] = qHTS assay to identify small molecule agonists or antagonists of the thyroid stimulating hormone receptor (TSHR) signaling pathway - wild type cell line counter screen (AID 1259384; calls by dose curve)
In short: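 Wild-type HEK293 cells were plated 18 h at 37 C/5% CO2, pin-dosed with compound plus Ro20-1724 medium, held 30 min at room temperature, then given cAMP-d2 and anti-cAMP-cryptate; fluorescence was read after 1 h. Fifteen concentrations, triplicate.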

[8] = target: Thyrotropin receptor (Homo sapiens) (UniProt P16473); experiment: qHTS assay to identify small molecule antagonists of the thyroid stimulating hormone receptor (TSHR) signaling pathway (AID 1259385; calls by dose curve; also: nearly all actives have a fitted effect of over 20% in size)
Thyrotropin receptor (Homo sapiens), sequence (P16473 whole entry, looked up): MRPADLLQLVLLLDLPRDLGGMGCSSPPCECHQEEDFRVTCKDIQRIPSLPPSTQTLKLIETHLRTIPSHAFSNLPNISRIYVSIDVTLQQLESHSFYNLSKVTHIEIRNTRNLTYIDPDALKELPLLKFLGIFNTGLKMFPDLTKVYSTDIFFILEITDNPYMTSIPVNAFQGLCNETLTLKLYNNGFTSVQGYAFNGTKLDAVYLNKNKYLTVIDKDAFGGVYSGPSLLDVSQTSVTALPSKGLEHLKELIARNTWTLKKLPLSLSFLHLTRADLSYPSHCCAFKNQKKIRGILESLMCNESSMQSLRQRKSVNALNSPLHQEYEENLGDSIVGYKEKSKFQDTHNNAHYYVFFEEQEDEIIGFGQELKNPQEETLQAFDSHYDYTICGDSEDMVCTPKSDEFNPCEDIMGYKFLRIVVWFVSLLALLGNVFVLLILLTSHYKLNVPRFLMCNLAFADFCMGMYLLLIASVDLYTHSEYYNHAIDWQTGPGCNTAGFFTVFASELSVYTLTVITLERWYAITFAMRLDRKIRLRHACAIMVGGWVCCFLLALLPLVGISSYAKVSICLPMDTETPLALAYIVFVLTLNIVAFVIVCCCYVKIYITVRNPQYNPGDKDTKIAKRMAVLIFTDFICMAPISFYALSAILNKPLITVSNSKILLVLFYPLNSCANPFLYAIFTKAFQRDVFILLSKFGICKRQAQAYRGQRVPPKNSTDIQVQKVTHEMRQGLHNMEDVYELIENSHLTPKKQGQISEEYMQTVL
In short: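 TSHR-HEK293 cells were plated and held 18 h at 37C/5% CO2, then given compound plus Ro20-1724 and stimulated with TSH at 1.5 ng/mL final. After 30 min at room temperature, cAMP was detected with cAMP-d2/anti-cAMP-cryptate (1 h) by fluorescence.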

[9] = qHTS assay to identify small molecule agonists of the estrogen receptor alpha (ER-alpha) signaling pathway in the presence of an antagonist - cell viability counter screen (AID 1259386);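 also: series mostly up to about 92 µM; cells exposed to compounds for 22 h at 37 °C before the viability read; nearly all actives have a fitted effect of over 30% in size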
In short: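 Read-out: CellTiter-Fluor fluorescence after 1hr reagent incubation, measured in the same wells as the luciferase readout. VM7Luc4E2 cells were exposed to 15 compound concentrations with 10.0nM ICI-182,780 for 22hr at 37C.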

[10] = target: Progesterone receptor (Homo sapiens) (UniProt P06401); experiment: qHTS assay to identify small molecule agonists of the progesterone receptor (PR) signaling pathway (AID 1346784; calls by dose curve; also: nearly all actives have a fitted effect of over 30% in size)
Progesterone receptor (Homo sapiens), sequence (P06401 whole entry, looked up): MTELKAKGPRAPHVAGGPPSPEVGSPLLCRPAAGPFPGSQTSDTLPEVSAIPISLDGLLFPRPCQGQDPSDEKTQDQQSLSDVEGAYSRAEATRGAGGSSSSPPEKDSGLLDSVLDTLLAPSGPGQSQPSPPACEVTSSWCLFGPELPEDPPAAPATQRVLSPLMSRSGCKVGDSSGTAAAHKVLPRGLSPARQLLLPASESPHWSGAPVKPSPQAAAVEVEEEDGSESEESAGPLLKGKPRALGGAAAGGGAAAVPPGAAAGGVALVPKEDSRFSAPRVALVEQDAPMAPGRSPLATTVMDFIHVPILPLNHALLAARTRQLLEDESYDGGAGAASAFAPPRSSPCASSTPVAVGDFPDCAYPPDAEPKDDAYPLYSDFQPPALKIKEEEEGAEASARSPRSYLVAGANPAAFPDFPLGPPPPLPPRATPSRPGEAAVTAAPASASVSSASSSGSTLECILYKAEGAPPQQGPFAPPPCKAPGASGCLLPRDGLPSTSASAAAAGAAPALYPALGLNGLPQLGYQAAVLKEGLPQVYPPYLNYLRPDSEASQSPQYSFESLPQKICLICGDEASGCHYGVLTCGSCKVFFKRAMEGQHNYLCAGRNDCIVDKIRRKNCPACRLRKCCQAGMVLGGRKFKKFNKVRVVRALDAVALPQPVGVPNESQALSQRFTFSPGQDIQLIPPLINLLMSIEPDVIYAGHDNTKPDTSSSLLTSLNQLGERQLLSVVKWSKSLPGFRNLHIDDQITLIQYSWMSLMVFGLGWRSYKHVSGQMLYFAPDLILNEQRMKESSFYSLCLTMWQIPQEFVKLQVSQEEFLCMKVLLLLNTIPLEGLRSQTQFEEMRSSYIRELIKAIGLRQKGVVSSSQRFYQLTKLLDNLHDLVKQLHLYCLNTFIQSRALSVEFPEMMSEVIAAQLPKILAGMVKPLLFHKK
In short: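 PR-UAS-bla HEK 293T cells carrying a UAS-driven beta-lactamase reporter were seeded in medium with 2% charcoal-stripped FBS, preincubated 6 hr at 37C, then exposed to compounds in DMSO for 16 hr; agonism was read by LiveBLAzer B/G FRET fluorescence.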

[11] = target: Progesterone receptor (Homo sapiens) (UniProt P06401); experiment: qHTS assay to identify small molecule antagonists of the progesterone receptor (PR) signaling pathway (AID 1346795; active = well fitted inhibition curve with a large enough effect in the signal ratio in the repeat runs, not every such curve was filed as active; the % refers to the signal ratio; also: potency is read from the fitted curve at half-maximal effect)
In short: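 PR-UAS-bla HEK293T cells carrying a UAS-driven beta-lactamase reporter were plated in medium with 2% charcoal-stripped FBS and rested 6 hr at 37C. Compounds were added with 1 nM R5020 (final) for 16 hr, then FRET substrate loaded 2 hr at room temperature.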

[12] = qHTS assay to identify small molecule antagonists of the progesterone receptor (PR) signaling pathway - cell viability counter screen (AID 1346798); also: series mostly up to about 92 µM; nearly all actives have a fitted effect of over 50% in size
In short: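 PR-UAS-bla HEK293T cells in medium with 2% charcoal-stripped FBS were treated with compounds plus R5020 for 16 hr at 37C. Cell viability was then read by CellTiter-Glo luminescence after 30 min at room temperature in the same wells.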

[13] = qHTS assay to identify small molecule agonists of the progesterone receptor (PR) signaling pathway - cell viability counter screen (AID 1346799; calls by dose curve; also: nearly all actives have a fitted effect of over 45% in size; also: potency is read from the fitted curve at half-maximal effect)
In short: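 PR-UAS-bla HEK293T cells, 3,000 per well in medium with 2% charcoal-stripped FBS, were preincubated 6 hr at 37C, then exposed to compounds for 16 hr; viability was read as CellTiter-Glo luminescence after 30 min at room temperature.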

[14] = qHTS assay to identify small molecule antagonists of the TGF-beta/Smad signaling pathway - cell viability counter screen (AID 1346824); also: nearly all actives have a fitted effect of over 50% in size
In short: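 SBE-bla HEK 293T cells were plated overnight at 37 C, then given compounds in DMSO plus TGF-beta1 (added as 0.25 ng/mL solution) for 5 hr. After the bla read, CellTiter-Glo was added to the same wells and luminescence read after 30 min at room temperature.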

[15] = qHTS assay to identify small molecule agonists of the TGF-beta/Smad signaling pathway - cell viability counter screen (AID 1346829); also: top concentration of the series differs between compounds; nearly all actives have a fitted effect of over 45% in size
In short: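 In parallel with the Smad reporter read, viability of HEK 293T cells stably carrying SBE-bla is quantified by ATP luminescence following 5 hr compound treatment.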

[16] = qHTS assay to identify small molecule agonists of the TGF-beta/Smad signaling pathway (AID 1346859; active = well fitted activation curve with a large enough effect in the signal ratio in the repeat runs, not every such curve was filed as active; the % refers to the signal ratio; also: series mostly up to about 77 µM)
In short: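 HEK 293T cells stably carrying a beta-lactamase reporter driven by the Smad binding element were seeded overnight, exposed to DMSO-dissolved compounds for 5 hr at 37 C, 5% CO2, then loaded with FRET substrate for 2 hr at room temperature.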

[17] = Human pregnane X receptor (PXR) small molecule agonists, qHTS cell viability counter screen (AID 1346977); also: nearly all actives have a fitted effect of over 50% in size
In short: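 PXR-Luc HepG2 cells in medium with 5% charcoal-stripped FBS were pre-incubated 5hr, then exposed to compounds for 24hr at 37C. Viability was read in the same wells by CellTiter-Fluor fluorescence, reagent added after 23hr with a 1hr incubation.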

[18] = target: Thyrotropin-releasing hormone receptor (Homo sapiens) (UniProt P34981); experiment: qHTS assay to identify small molecule antagonists of the thyrotropin-releasing hormone receptor (TRHR) signaling pathway (AID 1346877; active = well fitted inhibition curve with a large enough effect in the repeat runs, not every such curve was filed as active; also: series mostly up to about 51 µM)
Thyrotropin-releasing hormone receptor (Homo sapiens), sequence (P34981 whole entry, looked up): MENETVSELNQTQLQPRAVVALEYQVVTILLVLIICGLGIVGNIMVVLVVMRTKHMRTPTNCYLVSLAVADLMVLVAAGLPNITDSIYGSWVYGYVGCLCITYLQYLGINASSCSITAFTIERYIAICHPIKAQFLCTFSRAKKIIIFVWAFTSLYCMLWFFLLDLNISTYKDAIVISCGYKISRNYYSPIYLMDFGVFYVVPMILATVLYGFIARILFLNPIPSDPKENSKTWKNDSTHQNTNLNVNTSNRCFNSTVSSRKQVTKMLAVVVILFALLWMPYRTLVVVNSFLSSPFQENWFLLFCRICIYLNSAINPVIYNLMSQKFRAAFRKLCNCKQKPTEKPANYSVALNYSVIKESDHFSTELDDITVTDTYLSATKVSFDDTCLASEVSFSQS
In short: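 HEK293/TRHR cells, 18 h, 37 °C; Ca2+ dye 2 h; cpd 5 min RT; TRH 1 nM final; fluorescence read 3 min, 1 s intervals; 15 concs, triplicate.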

[19] = target: Thyrotropin-releasing hormone receptor (Homo sapiens) (UniProt P34981); experiment: qHTS assay to identify small molecule agonists of the thyrotropin-releasing hormone receptor (TRHR) signaling pathway (AID 1346891; calls by dose curve; also: series mostly up to about 58 µM)
In short: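 TRHR-expressing HEK293 cells were plated 18 h at 37 °C/5% CO2, loaded with calcium dye 2 h at 37 °C, then given compound in DMSO; fluorescence was read kinetically for 3 min at 1 s intervals.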

[20] = target: Androgen receptor (Homo sapiens) (UniProt P10275); experiment: qHTS assay to identify small molecule agonists of the androgen receptor (AR) signaling pathway in the presence of an antagonist (AID 1259381; calls by dose curve; also: nearly all actives have a fitted effect of over 15% in size)
Androgen receptor (Homo sapiens), sequence (P10275 whole entry, looked up): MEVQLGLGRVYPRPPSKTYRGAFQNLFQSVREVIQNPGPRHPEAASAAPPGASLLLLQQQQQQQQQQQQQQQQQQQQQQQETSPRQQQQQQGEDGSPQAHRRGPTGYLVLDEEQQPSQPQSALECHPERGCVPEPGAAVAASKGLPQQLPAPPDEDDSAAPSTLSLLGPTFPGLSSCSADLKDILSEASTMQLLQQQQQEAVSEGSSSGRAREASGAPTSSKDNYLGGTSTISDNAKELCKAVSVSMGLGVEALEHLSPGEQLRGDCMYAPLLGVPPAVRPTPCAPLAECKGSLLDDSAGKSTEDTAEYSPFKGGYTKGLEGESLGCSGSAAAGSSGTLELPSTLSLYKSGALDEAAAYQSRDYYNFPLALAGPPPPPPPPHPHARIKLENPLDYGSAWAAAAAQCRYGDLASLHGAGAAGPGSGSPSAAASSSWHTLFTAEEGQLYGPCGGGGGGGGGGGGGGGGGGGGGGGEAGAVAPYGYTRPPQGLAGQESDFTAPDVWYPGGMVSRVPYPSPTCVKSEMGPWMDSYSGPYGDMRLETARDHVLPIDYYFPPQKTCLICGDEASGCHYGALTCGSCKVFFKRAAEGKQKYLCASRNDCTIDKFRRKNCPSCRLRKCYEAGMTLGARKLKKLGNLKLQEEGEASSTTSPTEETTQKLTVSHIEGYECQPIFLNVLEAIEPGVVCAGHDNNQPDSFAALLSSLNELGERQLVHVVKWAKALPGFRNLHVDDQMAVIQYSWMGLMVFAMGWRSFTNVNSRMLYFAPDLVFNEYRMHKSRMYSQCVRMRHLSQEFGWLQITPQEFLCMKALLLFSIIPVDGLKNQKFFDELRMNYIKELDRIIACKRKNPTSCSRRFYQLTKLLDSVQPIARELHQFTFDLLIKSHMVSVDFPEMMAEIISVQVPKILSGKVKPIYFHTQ
In short: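 Luciferase read-out (ONE-Glo, 30min room temperature) in MDA-kb2 MMTV-reporter cells; agonist mode run in presence of AR antagonist nilutamide, 3.0uM final. Compounds tested as 15-point series, 16hr exposure at 37C, 0% CO2.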

Measured: Potency

CC(O)CCl (stereo not drawn)
not listed: [18] | [19] | [20]
inactive: all other assays above

CC(C)[N+](C)(CCC(C(N)=O)(c1ccccc1)c1ccccc1)C(C)C
not listed: [15] | [17] | [20]
inactive: all other assays above

COc1ccc(C=O)cc1O
inactive: all assays above

c1cncc([C@@H]2CCCCN2)c1
not listed: [19] | [20]
inactive: all other assays above

C1CN2CCC1CC2
not listed: [15] | [20]
inactive: all other assays above

NNC(N)=O
not listed: [10] | [14] | [15] | [16] | [20]
inactive: all other assays above

CCC(C)C(C)(COC(N)=O)COC(N)=O (stereo not drawn)
not listed: [20]
inactive: all other assays above

CCNc1nc(NCC)nc(SC)n1
not listed: [16] | [17] | [20]
inactive: all other assays above

N[C@@H]1C[C@H]1c1ccccc1
not listed: [15] | [16] | [17] | [20]
inactive: all other assays above

C=CC1(C)OC(=O)N(c2cc(Cl)cc(Cl)c2)C1=O (stereo not drawn)
active: [4] 27.1 µM and 21.7 µM | [11] 21.6 µM
54.2 µM (active) and inactive: [5] | [13]
not listed: [12] | [19] | [20]
inactive: all other assays above

C/C=C/CC#N
not listed: [18] | [19] | [20]
inactive: all other assays above

C=C(C)[C@H]1CN[C@H](C(=O)O)[C@H]1CC(=O)O
not listed: [10] | [17] | [20]
inactive: all other assays above

ClCCN1CCCC1
not listed: [13] | [18] | [19] | [20]
inactive: all other assays above

ClC1=C(Cl)C2(Cl)C(CBr)CC1(Cl)C2(Cl)Cl (stereo not drawn)
68.6 µM (active) and inactive: [13]
not listed: [10] | [14] | [19] | [20]
inactive: all other assays above

O=C(Cl)OCc1ccccc1
not listed: [17] | [20]
inactive: all other assays above
